# According to PubChem BioAssay AID434936 (National Center for Advancing Translational Sciences (NCATS), 2010):
# Inconclusive results are not listed. Calls of active or inactive are those of the source. The call rests on the fitted dose curve; in most records, active means well fitted curve in either direction with a large enough effect; inconclusive means small, poorly fitted or top-dose-only effect; inactive means flat fitted curve, though single readings scatter.
# Target: Neuropeptide S receptor (Homo sapiens) (UniProt Q6W5P4)
# Sequence (Q6W5P4 whole entry, looked up): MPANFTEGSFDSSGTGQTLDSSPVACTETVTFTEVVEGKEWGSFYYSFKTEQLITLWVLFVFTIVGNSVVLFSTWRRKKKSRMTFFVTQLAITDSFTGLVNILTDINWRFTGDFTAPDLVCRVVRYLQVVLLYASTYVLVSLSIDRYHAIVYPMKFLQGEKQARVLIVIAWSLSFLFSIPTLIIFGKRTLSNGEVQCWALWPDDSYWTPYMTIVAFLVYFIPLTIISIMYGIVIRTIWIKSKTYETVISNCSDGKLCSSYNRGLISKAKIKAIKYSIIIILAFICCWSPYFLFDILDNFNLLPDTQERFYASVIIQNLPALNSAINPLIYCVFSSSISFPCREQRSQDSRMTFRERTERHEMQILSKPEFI
# Assay: Confirmation Concentration-Response Assay for Antagonists of the Neuropeptide S Receptor: Robust Characterization of cAMP Signal Transduction
# Details: CHO-NPSR cells, NPS-stimulated cAMP TR-FRET; series mostly up to 50.7 µM; activity, negative = inhibition: at the top concentration
SMILES,Potency,"activity, negative = inhibition"
N=c1c2c(ccn1CCCc1ccccc1)Oc1ccc3ccccc3c1C2c1ccccc1 (stereo unspecified),2.74 µM (active),–
Cc1nc2ccccn2c1P(=O)(c1ccccc1)c1ccccc1,–,10.3% (inactive)
N=c1c2c(ccn1CCc1ccccc1)Oc1ccc3ccccc3c1C2c1ccccc1 (stereo unspecified),3.87 µM (active),–
COc1cccc(C2c3c(ncn(CCCN4CCOCC4)c3=N)Oc3ccc4ccccc4c32)c1 (stereo unspecified),4.87 µM (active),–
COc1cccc(C2c3c(ncn(-c4cccc(C#N)c4)c3=N)Oc3ccc4ccccc4c32)c1 (stereo unspecified),13.7 µM (active),–
COc1cccc(C2c3c(ncn(-c4cccc(OC)c4)c3=N)Oc3ccc4ccccc4c32)c1 (stereo unspecified),6.88 µM (active),–
COc1cccc(C2c3c(ncn(-c4ccc(C(C)(C)C)cc4)c3=N)Oc3ccc4ccccc4c32)c1 (stereo unspecified),12.2 µM (active),–
CCOc1ccc(C2c3c(ncn(-c4ccccc4)c3=N)Oc3ccc4ccccc4c32)cc1OCC (stereo unspecified),3.45 µM (active),–
COc1cccc(C2c3c(ncn(-c4ccc(C#N)cc4)c3=N)Oc3ccc4ccccc4c32)c1 (stereo unspecified),12.2 µM (active),–
COc1ccc(-n2cnc3c(c2=N)C(c2cccc(OC)c2)c2c(ccc4ccccc24)O3)cc1 (stereo unspecified),6.88 µM (active),–
N=c1c2c(ncn1-c1ccccc1)Oc1ccc3ccccc3c1C2c1ccc2c(c1)CCO2 (stereo unspecified),2.18 µM (active),–
COc1cccc(C2c3c(ncn(CCN4CCOCC4)c3=N)Oc3ccc4ccccc4c32)c1 (stereo unspecified),12.2 µM (active),–
COc1ccc(C2c3c(ncn(CCN4CCOCC4)c3=N)Oc3ccc4ccccc4c32)cc1OC (stereo unspecified),2.74 µM (active),–
COc1cccc(C2c3c(ncn(-c4ccccn4)c3=N)Oc3ccc4ccccc4c32)c1 (stereo unspecified),17.3 µM (active),–
N#CC1=C(NC=NCc2ccccc2)Oc2ccc3ccccc3c2C1c1ccccc1 (stereo unspecified),1.37 µM (active),–
CCOC(=O)c1ccc(-n2cnc3c(c2=N)C(c2cccc(OC)c2)c2c(ccc4ccccc24)O3)cc1 (stereo unspecified),10.9 µM (active),–

SMILES,Potency,"activity, negative = inhibition"
CCOC(=O)CCCC(=O)Nc1ncnc2c1C(c1ccccc1)c1c(ccc3ccccc13)O2 (stereo unspecified),2.44 µM (active),–
COc1ccc(C2c3c(ncn(CCc4ccccc4)c3=N)Oc3ccc4ccccc4c32)cc1OC (stereo unspecified),27.4 µM (active),–
Cc1c(C(O)(c2ccccc2)c2ccccc2)[n+]2ccccc2n1C,–,1.1% (inactive)
COc1cccc(C2c3c(ncn(-c4ccccc4Br)c3=N)Oc3ccc4ccccc4c32)c1 (stereo unspecified),9.72 µM (active),–
O=C(c1ccccc1)N(C(=O)c1ccccc1)c1ncnc2c1C(c1ccccc1)c1c(ccc3ccccc13)O2 (stereo unspecified),1.54 µM (active),–
COc1cccc(C2c3c(ncn(-c4ccncc4)c3=N)Oc3ccc4ccccc4c32)c1 (stereo unspecified),13.7 µM (active),–
CC(C)(C)OC(=O)Nc1ncnc2c1C(c1ccccc1)c1c(ccc3ccccc13)O2 (stereo unspecified),10.9 µM (active),–
COc1cccc(C2c3c(ncn(-c4ccccc4C)c3=N)Oc3ccc4ccccc4c32)c1 (stereo unspecified),6.88 µM (active),–
CCOC(=O)CCC(=O)Nc1ncnc2c1C(c1ccccc1)c1c(ccc3ccccc13)O2 (stereo unspecified),3.45 µM (active),–
COc1cccc(C2c3c(ncn(-c4ccc(-c5ccccc5)cc4)c3=N)Oc3ccc4ccccc4c32)c1 (stereo unspecified),–,-2.59% (inactive)
COc1cccc(C2c3c(ncn(-c4cccc(C)c4)c3=N)Oc3ccc4ccccc4c32)c1 (stereo unspecified),9.72 µM (active),–
COc1cccc(C2c3c(ncn(-c4ccccc4OC)c3=N)Oc3ccc4ccccc4c32)c1 (stereo unspecified),4.34 µM (active),–
COc1cccc(C2c3c(ncn(-c4ccccc4)c3=N)Oc3ccc4ccccc4c32)c1OC (stereo unspecified),4.34 µM (active),–
Fc1ccc(-c2c(P(=S)(c3ccccc3)c3ccccc3)n3ccccc3[n+]2C/C=C/c2ccccc2)cc1,0.471 µM (active),–
S=P(c1ccccc1)(c1ccccc1)c1c[n+](C/C=C/c2ccccc2)c2ccccn12,0.56 µM (active),–
